TSHR ag: qHTS Assay for Agonists of the Thyroid Stimulating Hormone Receptor. Thyrotropin receptor (Homo sapiens), P16473. hit rate 0.48% among 73,000. Potency, µM (series often up to 57.1 µM), without a hit: at the highest dose activation, actives largely listed as activators. AID 926, 2007. HEK293-CNG-TSHR cells (CNG channel as cAMP sensor), membrane potential dye, cAMP; active means well fitted activation curve with a large enough effect in the main read-out, with a control signal flat, not every such curve was filed as active; inconclusive means small, poorly fitted or top-dose-only effect, or a change in a side signal; inactive means no such curve, though single readings can be large or run the other way; % of control where 0% means no effect;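 further: the control signal comes from parental cells without the receptor; potency means the concentration at half of the fitted maximal effect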
Target sequence (P16473 whole entry, looked up): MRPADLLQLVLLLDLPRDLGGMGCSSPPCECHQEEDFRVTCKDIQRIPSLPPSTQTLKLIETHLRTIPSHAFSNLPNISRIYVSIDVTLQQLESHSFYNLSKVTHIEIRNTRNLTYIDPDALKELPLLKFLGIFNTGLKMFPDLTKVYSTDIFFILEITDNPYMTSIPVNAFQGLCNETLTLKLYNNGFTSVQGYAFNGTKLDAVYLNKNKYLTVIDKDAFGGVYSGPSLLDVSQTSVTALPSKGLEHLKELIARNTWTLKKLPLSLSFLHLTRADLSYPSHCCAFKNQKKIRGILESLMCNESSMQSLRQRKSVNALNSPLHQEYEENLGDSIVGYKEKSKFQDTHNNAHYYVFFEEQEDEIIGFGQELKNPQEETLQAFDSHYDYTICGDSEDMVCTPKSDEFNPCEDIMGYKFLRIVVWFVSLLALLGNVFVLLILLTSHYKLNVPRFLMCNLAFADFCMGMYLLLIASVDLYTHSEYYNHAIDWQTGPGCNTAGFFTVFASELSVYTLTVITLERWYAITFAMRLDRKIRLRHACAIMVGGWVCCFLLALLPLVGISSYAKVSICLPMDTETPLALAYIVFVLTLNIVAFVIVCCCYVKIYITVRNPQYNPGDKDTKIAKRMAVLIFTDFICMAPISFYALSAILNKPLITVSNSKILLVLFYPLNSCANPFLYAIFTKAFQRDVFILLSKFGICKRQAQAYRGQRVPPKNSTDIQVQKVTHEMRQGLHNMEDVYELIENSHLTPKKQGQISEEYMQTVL
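HEK 293 cells stably expressing TSHR and a modified CNG channel, with CNG-only parental cells as counterscreen, were preloaded 60 min at room temperature with membrane potential dye containing 100 uM RO 20-1724. Compound exposure was 30 min, and depolarization was read as fluorescence at 590 nm.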
HEK293 cAMP ctrl: qHTS Assay for Agonists of the Thyroid Stimulating Hormone Receptor: Activators of Intracellular cAMP Concentrations in Parental HEK 293. parental HEK293 CNG cAMP sensor, membrane potential fluorescence. Potency, µM (highest dose often 57.1 µM), without a hit: top-dose activation, most hits filed as activators. hit rate 2.5% among 73,000. AID 938, 2007; further: potency means the concentration at half of the fitted maximal effect; % of control where 0% means no effect; nearly all actives have a fitted effect of over 55% in size
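Counterscreen for endogenous-receptor signalling: CNG-channel HEK 293 cells report cAMP rise by membrane depolarization. After 60 min dye equilibration with 100 uM RO 20-1724, compounds incubated 30 min before bottom-read fluorescence at 590 nm.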
Epigenetic mod: qHTS Assay for Epigenetic Modulators | AID 597, 2007 | Potency, µM (doses to about 46.1 µM), inactives show at the highest dose GFP derepression (activation) | hit rate 0.09% among 68,000 | mouse C127i GFP locus derepression, cytometry, 30 h; further: % of control where 0% means no effect
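Locus derepression in mouse mammary C127i cells whose integrated CMV-GFP reporter is normally silent; GFP expression after 30 h compound treatment was quantified by counting fluorescent cells.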
HBB splicing: qHTS Assay for Modulators of Hemoglobin Beta Chain Splicing. hit rate 0.06% among 65,000. HBB splicing reporter cell assay, activation; EGFP reporter with mutant IVS2-654 intron; response scale: normalised to 500 nM splice-correcting PNA. Potency, µM (top dose mostly 46.1 µM), for inactives: at the top dose activation, usual class: activators. AID 925, 2007; further: potency means the concentration at half of the fitted maximal effect; 0% is about no effect
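Compounds were applied for 2 days to HeLa EGFP-654 cells, 500/well in Optimem with 2% FCS. The reporter's EGFP is disrupted by mis-splicing of beta-globin intron IVS2-654. Readout: summed well GFP fluorescence from 488 nm laser scanning; reference was 500 nM antisense […] 654 PNA.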
UbGFP stabilizer: Ubiquitin-GFP Assay | Ubiquitin-GFP reporter cells, proteasome inhibition, GFP fluorescence; response scale: untreated = 0%, 10 µM MG-132 = 100% | Potency, µM (titrated, usually from 45.9 µM), without a hit: top-dose activation (GFP accumulation), actives largely listed as activators | 67,000 tested, under 10 active | AID 526, 2006; active means well fitted activation curve with a large enough effect, not every such curve was filed as active; inconclusive means small, poorly fitted or top-dose-only effect, or another doubt; inactive means no such curve, though single readings can be large or run the other way; further: potency means the concentration at half of the fitted maximal effect
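U2OS cells stably expressing ubiquitin(G76V)-GFP, seeded overnight in 0.5% FBS medium, were exposed to compounds (qHTS, 46 uM to 2.9 nM) for 4 hr at 37 °C. GFP-positive cells were counted by laser cytometry (488 ex/515 em), normalized between basal and 10 uM MG-132.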
ERK AVP inh: qHTS Assay for Inhibitors of the ERK Signaling Pathway using a Homogeneous Screening Assay; HEK293-V1b, vasopressin-stimulated pERK AlphaScreen; Potency, µM (series often up to 57.5 µM), for inactives: at the highest dose activity, negative = inhibition, hits mostly inhibitors; hit rate 0.99% among 72,000; AID 995, 2007; further: potency means the concentration at half of the fitted maximal effect; on the % scale 0 is the no-effect control and ±100 the full control effect; nearly all actives have a fitted effect of over 55% in size
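HEK293 cells stably expressing V1b receptor, preincubated 30 min at 37 °C with compound, then stimulated 5 min with 25 nM vasopressin. Phospho-ERK by AlphaScreen SureFire after 5 h RT; normalized to DMSO and vasopressin; AC50 by Hill fit.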
* hit, by the source's call; ? = inconclusive; nt = not tested or not shown; ! = not confirmed by another sample; [ ] = remark or other dose. Most compounds without a hit are left out; they make up all but 3.8% or so of the library. Unless noted, the call rests on the fitted dose curve; in most records, active means well fitted curve in the direction sought with a large enough effect; inconclusive means small, poorly fitted or top-dose-only effect, or another doubt; inactive means no such curve, though single readings can be large; an effect the other way counts as inactive or inconclusive.

SMILES	TSHR ag	HEK293 cAMP ctrl	Epigenetic mod	HBB splicing	UbGFP stabilizer	ERK AVP inh
COc1ccc(OC)c(NC(=O)CCN2CCN(c3ccccc3F)CC2)c1	14%[11.4 µM]	12%[11.4 µM]	-2%	-2%[0.0738 µM]	-6%[9.17 µM]	-12%
Cc1ccc(C)c(-n2c(SCC(=O)Nc3nonc3C)nnc2-c2ccoc2C)c1	?	25µM*	-3%	0%[57.5 µM]	-4%	-11%
Cc1cc(C)n(-c2ccc(C(=O)OCc3nnc(-c4ccccc4)o3)cc2)n1	?	32µM*	-5%	0%[57.5 µM]	-2%	?
Cc1cccc(CNc2ncnc3ccc(-c4ccoc4)cc23)c1	?	32µM*	-3%[9.22 µM]	3%	1%	-17%
O=c1cc(-c2ccc(O)c(O)c2)oc2cc(O[C@@H]3O[C@@H](CO)[C@@H](O)[C@@H](O)[C@H]3O)cc(O)c12	-6%	-2%	-5%[9.22 µM]	nt	5%	nt
N#Cc1ccccc1-c1cncnc1NCc1cccnc1	1%	0%	-5%[9.22 µM]	1%	-3%	-7%
C=Cc1cccc(C)c1	-2%	28%	nt	1%	nt	15%
Clc1c(CSc2nc3ccccc3o2)nc2ccccn12	?	?	3%	0%[57.5 µM]	0%	-6%
CN1C[C@@H](C(=O)N[C@]2(C)O[C@]3(O)[C@H]4CCCN4C(=O)[C@H](Cc4ccccc4)N3C2=O)C[C@H]2c3cccc4[nH]cc(c34)C[C@@H]21	-10%	-5%	0%	0%	8%	-6%
CCCn1c(-c2cccs2)nc2ccccc21	?	?	2%	0%[57.5 µM]	5%	-6%
O=C(Nc1cccc(F)c1)c1cccc(S(=O)(=O)N2CCOCC2)c1	6%	-3%	0%	0%	1%	-14%
C1=C(CN2CCOCC2)COc2c1cccc2OC[C@@H]1CNCCO1	13%	14%	0%	nt	2%	-20%
COc1ccc(-c2noc(CN(C(=O)c3ccc(OC(C)=O)cc3)C(C)C)n2)cc1OC	25µM*	1%	-7%	0%	3%	?
OCCN[C@@H]1c2cc(Cl)ccc2-c2c(Cl)cc(Cl)cc21	9%[11.4 µM]	1%[11.4 µM]	0%[9.22 µM]	0%[9.22 µM]	-2%[9.17 µM]	-2%[11.5 µM]
CN(C)c1ncc2ncc(=O)n(CCc3ccccc3)c2n1	?	13µM*	-3%[9.22 µM]	0%	-1%	?
Clc1ccccc1C(c1ccccc1)(c1ccccc1)n1ccnc1	40µM*!	21%[25.6 µM]	3%[20.6 µM]	0%[20.6 µM]	-1%[20.5 µM]	25µM*!
CCCCN(CC)CCNS(=O)(=O)c1cccc2cccnc12	12%	12%	nt	0%	-7%	nt
N[C@H](Cc1ccc(F)cc1)C(=O)O	8%	8%	1%	2%	8%	8%
CC1C(=O)OC2C(O)C34C5CC(C(C)(C)C)C36C(OC(=O)C6O)OC4(C(=O)O5)C12O (stereo not given)	1%	-2%	-1%	nt	0%	-11%
O=C(c1cccc(F)c1)N1CCC2(CCCN(c3cccc(-c4ccccc4)c3)C2)CC1	?	1.3µM*	-2%[9.22 µM]	?	-3%	-20%
CCOc1ccc(-c2nn3c(-c4ccc(F)cc4)nnc3s2)cc1	nt	24%	0%	0%	1%	-10%
CC(=O)NC(CCS(C)(=O)=O)C(=O)Nc1cccc(C)c1 (stereo not given)	?	3.2µM*	nt	1%	0%	nt
CN1CCN(c2ccccc2NC(=O)c2cc(Br)ccc2Cl)CC1	11%	-1%	-2%	0%	0%	-9%
Brc1ccc(CSc2nnc(-c3cnccn3)n2Cc2ccco2)cc1	?	20µM*	2%	3%[0.369 µM]	nt	-31%
c1csc(CNc2ncncc2-c2ccc3c(c2)OCO3)c1	?	?	-3%[9.22 µM]	0%	0%	6.3µM*
SMILES	TSHR ag	HEK293 cAMP ctrl	Epigenetic mod	HBB splicing	UbGFP stabilizer	ERK AVP inh
Cc1cccnc1NCc1ccc(O)c2ncccc12	0%	4%	10µM*	nt	2%	-10%
COc1cccc(Cn2c(=O)c(C)nc3cnc(Oc4cccc(Cl)c4)nc32)c1	?	?	0%[9.22 µM]	0%	0%	12%
COC(=O)[C@@]1(Cc2ccc(OC)cc2)[C@H]2c3cc(C(=O)N(C)C)n(CCO)c3C[C@H]2CN1C(=O)c1ccccc1	18%	3%	nt	0%	nt	-18%
CCC(C)C(=O)O[C@H]1C[C@@H](C)C=C2C=C[C@H](C)[C@H](CC[C@@H]3C[C@@H](O)CC(=O)O3)C21 (stereo not given in full)	nt	nt	nt	nt	nt	2%
C[C@](N)(C(=O)O)c1ccc(-c2nn[nH]n2)cc1	3%	-2%	8%	nt	0%	-29%
CCN(CC)CCCNc1cc2n(c(=O)n1)CCc1cc(OC)c(OC)cc1-2	5%	3%	4%	-3%[0.369 µM]	1%	-29%
Cc1ccc2c(c1)cc(CN(Cc1cccs1)C(=O)c1ccco1)c1nnnn12	?	16µM*	2%	0%[57.5 µM]	1%	?
CCOC(=O)C1CCCN(c2nc(C)nc3c2oc2ccccc23)C1 (stereo not given)	24%	11%	3%	-1%	-4%	8%
Cc1occc1C(=O)N1CCN(S(C)(=O)=O)CC1	0%	9%	6%	-2%	-6%	?
C[C@@H]1OC2C3=C(C(=O)[C@H]4O[C@@H]4[C@H]3O)[C@@H]1[C@H]1[C@H](C)OC=C3[C@H](O)[C@H]4O[C@H]4/C(=N\OCc4ccccc4)[C@@]321	-3%[11.4 µM]	-9%[11.4 µM]	nt	-1%[9.22 µM]	nt	27%[11.5 µM]
O=C(NCCc1ccc(Cl)cc1)C1CCN(C(=O)c2sccc2-n2cccc2)CC1	16%	23%	0%	-2%[57.5 µM]	2%	16µM*
Cc1nc(NCCc2cnc[nH]2)c2oc3ccccc3c2n1	?	?	3%	-2%	7%	-21%
O=C(CSc1nnc(COc2ccccc2Cl)o1)NC(=O)NC1CCCC1	9%	28%	0%	0%[57.5 µM]	0%	20µM*
Cc1ccc(-c2nc3nc4ccccc4nc3n2Cc2ccco2)cc1	?	25µM*	0%	3%[57.5 µM]	3%	-6%
C/C(Cl)=C/CCl	-2%	28%	nt	0%	nt	14%
